Screening data (PubChem)
Rows were chosen to be rich in hits. Some 1.2% of all compounds tested hit in one or more screens of this group.
VDR inh = blocks the human vitamin D receptor; VDR-SRC2-3 peptide fluorescence polarization, 2 h; 400,000 tested, 0.93% active; Potency, µM, hits mostly inhibitors; P11473; AID 504847
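Fluorescence polarization assay of small-molecule disruption of VDR binding to coregulator peptide SRC2-3. Compounds and controls pin-transferred, then read after 2 h incubation at ambient room temperature.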
EPAC2 antag = blocks human EPAC2 exchange factor; AID 720708; 360,000 tested, 0.18% active; EPAC2 GEF exchange of Rap1B-BODIPY-GDP, fluorescence; Q8WZA2; Potency, µM (series often up to 114 µM), usual class: inhibitors; note: nearly all actives have a fitted effect of over 45% in size
EPAC1 ag = agonists of human EPAC1; EPAC1 agonist qHTS, biochemical assay; response scale: 100% = response to 6.5 mM cAMP; Potency, µM (titrated, usually from 154 µM), most hits filed as activators; 360,000 tested, 0.073% active; note: nearly all actives have a fitted effect of over 60% in size
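Multi-concentration qHTS readout: loss of Rap1B-bound BODIPY-GDP fluorescence driven by 100 nM EPAC1 with excess GDP (50 uM), monitored kinetically at room temperature; agonist response expressed relative to 6.5 mM cAMP.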
EPAC2 agonist = agonists of human EPAC2 (RAPGEF4) | Q8WZA2 | EPAC2 activation, biochemical qHTS; response scale: 100% = 6.5 mM cAMP response | Potency, µM (titrated, usually from 154 µM), most hits filed as activators | 360,000 tested, 0.079% active | AID 720711; note: nearly all actives have a fitted effect of over 50% in size
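Nucleotide exchange monitored as fluorescence drop when BODIPY-GDP leaves Rap1B. Reaction: 100 nM EPAC2, 250 nM RAP1B-BODIPY-GDP, 50 uM GDP, room temperature, kinetic read over 30 min. Activity expressed relative to 6.5 mM cAMP.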
USP1 inh = USP1/UAF1 (human) deubiquitinase inhibition | O94782 | 390,000 tested, 0.23% active | recombinant USP1/UAF1, Ub-Rhodamine cleavage fluorescence | Potency, µM (doses to about 57.1 µM), most hits filed as inhibitors; note: nearly all actives have a fitted effect of over 60% in size
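High-throughput fluorogenic screen: 1nM USP1/UAF1 complex, Ub-Rho substrate 150nM final, 50mM HEPES pH 7.8 with 0.5mM EDTA, 0.1 mg/ml BSA, 1mM TCEP and 0.01% Tween-20.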
EPAC1 antagonist = EPAC1 (human) antagonism; 360,000 tested, 0.14% active; O95398; EPAC1 GEF assay, Rap1b-BODIPY-GDP exchange fluorescence; Potency, µM (doses to about 115 µM), most hits filed as inhibitors; note: nearly all actives have a fitted effect of over 50% in size
USP1 UbRho = USP1-UAF1 deubiquitinase inhibition validated. shares compounds with VDR inh. Ub-Rhodamine cleavage, fluorescence kinetic read. Potency, µM (highest dose often 114 µM), usual class: inhibitors. 50 tested, 50% active
VDR confirm = confirmation of human vitamin D receptor inhibitors | shares compounds with VDR inh | 840 tested, 89% active | AID 602199 | Potency, µM, actives largely listed as inhibitors | VDR-coactivator inhibition assay, qHTS confirmation
VDR FP = blocks human VDR-coactivator binding in fluorescein assay; 840 tested, 48% active; shares compounds with VDR inh; VDR-coactivator binding, fluorescein fluorescence polarization; AID 602200; Potency, µM (series often up to 57.1 µM), most hits filed as inhibitors
VDR bla = VDR (human) inhibition, cell-based beta-lactamase validation; shares compounds with VDR inh; AID 602202; Potency, µM (top dose mostly 46.1 µM), actives largely listed as inhibitors; 840 tested, 23% active; VDR beta-lactamase reporter cells, FRET ratio; cells co-treated with VDR agonist LG190178
VDR cytotox = counter-screen for vitamin D receptor inhibitors: cytotoxicity | shares compounds with VDR inh | cytotoxicity counter-screen, cell viability, qHTS | Potency, µM (highest dose often 48.3 µM), usual class: cytotoxic | 840 tested, 18% active; note: nearly all actives have a fitted effect of over 75% in size
Large screens that a line does not name were inactive (follow-up assays come after a bar, where shown). Calls come from the whole dose curve; as a rule, active = well fitted curve in the direction sought with a large enough effect; inconclusive = small, poorly fitted or top-dose-only effect, or another doubt; inactive = no such curve, though single readings can be large; an effect the other way counts as inactive or inconclusive.

CCN1C(=O)/C(=C\C(=O)c2cccs2)c2cc(Br)ccc21	VDR inh 35µM | VDR confirm 6.7 | VDR FP inconclusive | VDR bla inconclusive | VDR cytotox inconclusive
CP(=O)(O)C1=CCNCC1	none (no result: EPAC2 antag, EPAC1 ag, EPAC2 agonist, USP1 inh, EPAC1 antagonist)
CN1C(=O)NC(=O)/C(=C/c2ccc([N+](=O)[O-])s2)C1=O	VDR inh 45µM, USP1 inh 25µM, EPAC1 antagonist inconclusive | VDR confirm 8.4 | VDR FP inconclusive | VDR bla inactive | VDR cytotox inconclusive
CCn1c(SCC(=O)Nc2nncs2)nnc1-c1ccco1	none
COC(=O)C[C@]1(C(=O)OC)CN(C#N)N(c2ccc(Cl)cc2)C12c1ccccc1-c1ccccc12	VDR inh 20µM | VDR confirm inconclusive | VDR FP 6.3µM | VDR bla 3.7µM | VDR cytotox 2.9µM
COC(=O)[C@@H]1[C@@H](C(=O)OC)C2(c3ccccc3-c3ccccc32)N(c2ccc(Cl)cc2)N1C#N	VDR inh inconclusive
COc1ccc(OC)c(N2C(=O)NC(=O)/C(=C\c3ccc([N+](=O)[O-])s3)C2=O)c1	VDR inh inconclusive, USP1 inh inconclusive, EPAC1 antagonist inconclusive
COc1ccc([N+](=O)[O-])c(S(=O)(=O)c2ccc(Cl)cc2)n1	VDR inh 32µM, USP1 inh inconclusive | VDR confirm 3 | VDR FP inconclusive | VDR bla 7.3µM | VDR cytotox inconclusive
CCCCCCCCCCCCCC(=O)O[C@@H]1[C@@H](C)[C@@]2(O)[C@@H](C=C(CO)C[C@@]3(O)C(=O)C(C)=C[C@@H]23)C2C(C)(C)[C@@]21OC(C)=O (stereo not given in full)	none (no result: EPAC2 antag, EPAC1 ag, EPAC2 agonist, USP1 inh, EPAC1 antagonist)
CCn1cc(C(=O)c2cccs2)c2ccccc21	none
OCCN1CCN(CCCN2c3ccccc3Sc3ccc(C(F)(F)F)cc32)CC1	EPAC2 antag inconclusive | USP1 UbRho inconclusive
CN1C(=O)CCS(=O)(=O)[C@@H]1c1ccc(Cl)cc1	none (no result: EPAC2 antag, EPAC1 ag, EPAC2 agonist, USP1 inh, EPAC1 antagonist)
O=C1NC(=O)C(=Cc2cccs2)C(=O)N1	VDR inh inconclusive
O=[N+]([O-])c1ccc(Sc2nc3ccccc3o2)c([N+](=O)[O-])c1	VDR inh 25µM | VDR confirm 19 | VDR FP 14µM | VDR bla inconclusive | VDR cytotox inconclusive
O=[N+]([O-])c1ccc(N2CC2)c([N+](=O)[O-])c1	USP1 inh inconclusive
N[C@@H](Cn1ccc(=O)[nH]c1=O)C(=O)O	none (no result: EPAC2 antag, EPAC1 ag, EPAC2 agonist, USP1 inh, EPAC1 antagonist)
Cc1cccc(Oc2nc3c(C)cccn3c(=O)c2/C=C(\C#N)c2nc3ccccc3s2)c1	VDR inh inconclusive (no result: EPAC2 antag, EPAC1 ag, EPAC2 agonist, EPAC1 antagonist)
O=C(O)c1ccccc1-c1ccc(C=C2C(=O)N(c3ccccc3)C(=S)N(c3ccccc3)C2=O)o1	VDR inh 16µM | VDR confirm 3.8 | VDR FP inconclusive | VDR bla inactive | VDR cytotox inactive
CCN(CC)C(=O)N[C@H]1C=C2c3cccc4[nH]cc(c34)C[C@@H]2N(C)C1	none (no result: EPAC2 antag, EPAC1 ag, EPAC2 agonist, USP1 inh, EPAC1 antagonist) | USP1 UbRho inactive
COc1ccc(-n2c(O)c(/C=C3\C=Nc4ccc(Br)cc43)c(=O)[nH]c2=O)c(OC)c1	VDR inh 50µM, USP1 inh inconclusive, EPAC1 antagonist inconclusive | VDR confirm 17 | VDR FP inconclusive | VDR bla inconclusive | VDR cytotox inconclusive
O=C1NC(=S)NC(=O)C1=Cc1ccc(Br)s1	VDR inh 22µM, EPAC1 antagonist inconclusive | VDR confirm 4.2 | VDR FP inconclusive | VDR bla inconclusive | VDR cytotox inconclusive
CCN(CC)C(=O)N[C@@H]1C[C@@H]2c3cccc4[nH]cc(c34)C[C@H]2N(C)C1	none (no result: EPAC2 antag, EPAC1 ag, EPAC2 agonist, USP1 inh, EPAC1 antagonist)
O=C(O)CCn1cc(C=C2C(=O)NC(=S)NC2=O)c(-c2cccc(Cl)c2)n1	VDR inh 25µM, EPAC2 antag inconclusive | VDR confirm 11 | VDR FP inconclusive | VDR bla inactive | VDR cytotox inactive
N#CC1c2ccccc2-n2nncc2CN1Cc1cc(Cl)cc(Cl)c1 (stereo not given)	VDR inh 20µM | VDR confirm 3.4 | VDR FP 2.8µM | VDR bla 10µM | VDR cytotox 4.1µM
CCOc1ccc(N2C(=O)NC(=O)/C(=C\c3ccccc3[N+](=O)[O-])C2=O)cc1	VDR inh 32µM | VDR confirm 9.5 | VDR FP inconclusive | VDR bla inactive | VDR cytotox inactive
O=S(=O)(c1ccc(Cl)cc1)c1ccc(Cl)cc1	none
Cc1ccc([C@H]2C[C@H](n3cc(C4CC4)nn3)[C@@H](O)CN2Cc2cccs2)cc1	USP1 inh inconclusive (no result: VDR inh)
CN1C2CCC1/C(=C/c1ccccn1)C(=O)/C2=C\c1ccccn1	VDR inh 28µM | VDR confirm 2.7 | VDR FP inconclusive | VDR bla 2.1µM | VDR cytotox 21µM
CN1C[C@@H]2[C@@H]3C(=O)N(Cc4ccccc4)C(=O)[C@@H]3[C@](Cc3ccccc3)(C1=O)N2C(=O)c1ccc(F)cc1	USP1 inh inconclusive
CCc1ccccc1N1C(=O)/C(=C/c2ccc(N3CCN(C)CC3)o2)C(=O)NC1=S	USP1 inh inconclusive
COC[C@H]([C@@H](O)[C@@H](O)C(=O)NCC[C@@H](C)c1nc(/C=C/C[C@H]2OC3(C[C@H](O)[C@H]2C)OC([C@@H](C[C@@H](O)[C@@H](C)[C@@H](O)[C@@H](C)/C=C(C)/C(C)=C/C=C/C(C)=C\C#N)OC)[C@@H](OP(=O)(O)O)C3(C)C)co1)N(C)C (stereo not given in full)	none (no result: EPAC2 antag, EPAC1 ag, EPAC2 agonist, USP1 inh, EPAC1 antagonist)
O=C(O)[C@@H]1Cc2[nH]cnc2C(c2cccnc2)N1 (stereo not given in full)	none (no result: EPAC2 antag, EPAC1 ag, EPAC2 agonist, USP1 inh, EPAC1 antagonist)
